Type in all cases: functional
Assay [1] deals with Solute carrier family 2, facilitated glucose transporter member 1 (Homo sapiens) (UniProt P11166). The assay is described as follows: ST_JUDE_LEISH: Cytotoxicity at 2uM final concentration against transgenic Leishmania Mexicana promastigotes LmGLUT1 that are glucose transport deficient and complemented with the human glucose transporter GLUT1. Activity is measured by DNA content using SYBR green in vitro.

For assay [2], the target named is Hexose transporter 1 (Plasmodium falciparum) (UniProt O97467). Briefly: ST_JUDE_LEISH: Cytotoxicity at 2uM final concentration against transgenic Leishmania Mexicana promastigotes LmPfHT that are glucose transport deficient and complemented with the Plasmodium falciparum hexose transporter. Activity is measured by DNA content using SYBR green in vitro.
In assay [3] the target is Glucose transporter (Leishmania mexicana) (UniProt O61059). The assay is described as follows: ST_JUDE_LEISH: Cytotoxicity at 2uM final concentration against transgenic Leishmania Mexicana promastigotes LmGT2 that are glucose transport deficient and complemented with the L. Mexicana glucose transporter 2. Activity is measured by DNA content using SYBR green in vitro.

Our source for the inhibition values is ChEMBL document CHEMBL3433997, “St. Jude Leishmania screening dataset” (2016).

Chain of Solute carrier family 2, facilitated glucose transporter member 1 (Homo sapiens) (P11166 whole entry): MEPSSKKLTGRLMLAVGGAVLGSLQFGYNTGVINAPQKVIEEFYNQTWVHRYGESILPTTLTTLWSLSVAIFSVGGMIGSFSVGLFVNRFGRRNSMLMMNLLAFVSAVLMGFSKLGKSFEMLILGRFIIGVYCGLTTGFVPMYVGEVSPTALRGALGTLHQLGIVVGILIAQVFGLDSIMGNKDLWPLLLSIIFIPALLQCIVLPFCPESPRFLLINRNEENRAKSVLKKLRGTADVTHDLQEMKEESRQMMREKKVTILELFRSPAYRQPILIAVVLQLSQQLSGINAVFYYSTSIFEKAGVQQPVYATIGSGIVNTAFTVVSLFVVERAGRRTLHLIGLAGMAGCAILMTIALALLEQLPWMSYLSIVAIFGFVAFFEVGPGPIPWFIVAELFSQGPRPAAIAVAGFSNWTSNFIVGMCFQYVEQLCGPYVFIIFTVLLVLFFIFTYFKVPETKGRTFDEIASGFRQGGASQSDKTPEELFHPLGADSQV

As usually defined, the inhibition is the relative decrease from the control value, in per cent. `c1ccc(-c2ccc(CNCCCNc3nc4ccccc4[nH]3)cc2)cc1`: the inhibition in assay [1] turned out to be 4.26%; in assay [2], 9.56%; in assay [3] it was 6.92%.
Turning to `CCOC(=O)c1ccc2[nH]c(-c3ccc(C(=O)NCc4ccc(C(C)(C)C)cc4)cc3)nc2c1`, the inhibition in assay [1] is 4.63%; in assay [2], 2.27%; in assay [3], 1.02%.
Turning to `C=C1N(C)c2cc([N+](=O)[O-])c(N)cc2C1(C)C`, the inhibition in assay [1] is 0.68%; in assay [2] it was -0.1%; in assay [3] it was -1.11%.
In the same order, the values of `COc1cccc(N(CCCN2C(=O)c3cccc4cccc(c34)C2=O)C(=O)c2ccccc2C)c1` are 5.96%, 7.4% and 0.69%.
Consider `Cc1c(CC(=O)N(C)C2CCN(CCCCCNC(=O)/C=C/c3ccc(Cl)c(Cl)c3)CC2)sc2ccc(Cl)cc12`, for which the values for the inhibition in assay [1], in assay [2] and in assay [3] were 7.99%, 0.91% and 5.9%, respectively.
Consider `O=C(Nc1ccc(OC2CCN(Cc3ccsc3)CC2)c(Cl)c1)c1cccs1`, for which the inhibition was found to be 7.63% in assay [1], 2.38% in assay [2] and 2.85% in assay [3].
In the same order, the values of `COc1cc2nc(NCCc3ccccc3)nc(NCc3cnn(C)c3C)c2cc1OC` are 9.47%, 8.36% and 7.1%.
Consider `CC(C)c1sc(N2CCN(C)CC2)nc1C(=O)Nc1cccc2c1CCCC2`, for which the inhibition in assay [1] was 0.42%; in assay [2], 1.67%; in assay [3], 1.79%.
On to `CC(C)C[C@H](NC(=O)[C@H](Cc1ccccc1)NC(=O)CCN1C(=O)COc2ccc(C(=O)O)cc21)C(=O)NC(CC1CCCCC1)C(O)CC(=O)NCCCn1ccnc1` (stereo not given in full), for which the inhibition came to 9.79% in assay [1], 6.73% in assay [2] and 9.78% in assay [3].
In the same order, the values of `CC(C)(C)CNCC(C)(C)c1nc(-c2ccc(Cl)c(O)c2)c(-c2ccncc2)[nH]1` are -1.13%, 0% and -1.37%.
In the same order, the values of `O=[N+]([O-])c1cccc(NC(=S)N2CCCN(Cc3ccc(C(F)(F)F)cc3)CC2)c1` are 2.92%, 4.79% and 3.25%.
In the case of `O=C(NCC1CCN(CC2CCCCC2)C1)c1cc(-c2cccc(Cl)c2)cs1` (stereo not given), the inhibition is 2.86% in assay [1], 1.57% in assay [2] and 1.14% in assay [3].
Take `O=C(Nc1ccc(C(F)(F)F)cc1)N[C@H]1CCN(CCCCCNC(=O)C2CC2c2ccc(Cl)c(Cl)c2)C1` (stereo not given in full): the inhibition in assay [1] stood at 3.36%; in assay [2], 2.73%; in assay [3], 2.17%.
`CS(=O)(=O)Cc1ccc(Nc2nccc(NC3CCN(c4nccc(C(F)(F)F)n4)CC3)n2)cc1`: the inhibition in assay [1] was 2.96%; in assay [2], 1.41%; in assay [3] it was -2.6%.
On to `Cc1cc(O)c(-c2cccc(Oc3ccc(Cl)cc3)c2)c(C)n1`, for which the inhibition is -1.02% in assay [1], 1.39% in assay [2] and -3.29% in assay [3].
Turning to `C=CCn1c(SCC(=O)Nc2cc(Cl)ccc2Cl)nc2sc(C)cc2c1=O`, the inhibition in assay [1] stood at 1.86%; in assay [2], 0.95%; in assay [3], 0.76%.
Take `O=C(c1cncc(-c2ccccc2)c1)N(Cc1cncn1Cc1ccccc1F)CC1CC1`: the inhibition in assay [1] was 0.88%; in assay [2], 0.96%; in assay [3], -0.58%.
In the case of `CN(C)Cc1cccc(-c2ccc(NC(=O)c3ccc4c(=O)n(CCN5CCCCC5)cnc4c3)cc2)c1`, the inhibition is 3.67% in assay [1], 3.74% in assay [2] and 0.81% in assay [3].
In the same order, the values of `CCCCCCN1CCC(NCc2cccc([N+](=O)[O-])c2)CC1` are 3.72%, 5.68% and 4.96%.
As for `Cc1cc(-c2nc3ccc(CN4CCN(C)CC4)cc3[nH]2)nn1Cc1cc(Cl)ccc1OCc1ccccc1`, the figures for the inhibition in assay [1], in assay [2] and in assay [3] were 3.84%, 3.27% and 2.54%, respectively.
As to `O=C(Nc1ccc(Cl)c(C(F)(F)F)c1)Nc1ccc(Cl)c(C(F)(F)F)c1`, the inhibition amounted to 0.91% in assay [1], 1.04% in assay [2] and 2.07% in assay [3].
Regarding `Cc1cc(CNCCCCCCCNCc2ccc(-c3ccccc3)cc2)ccc1O`, the figures for the inhibition in assay [1], in assay [2] and in assay [3] were 0.67%, 1.76% and 1.05%, respectively.
In the case of `CCOC(=O)c1ccc(NC(=O)N(Cc2ccc(-c3cccc(CN4CCNCC4)c3)cc2)C2CCN(Cc3ccccc3)CC2)cc1`, the inhibition is 2.49% in assay [1], 1.96% in assay [2] and 7.56% in assay [3].
`COc1cccc(C(=O)Nc2ccc(Nc3nc(C)cc(N4CCCCC4)n3)cc2)c1OC`: the inhibition in assay [1] came to 1.99%; in assay [2], 2.75%; in assay [3], 0.19%.
On to `COc1ccc(Nc2nccc(NCCNC(=O)Nc3cc(C)ccc3C)n2)cc1`, for which the values for the inhibition in assay [1], in assay [2] and in assay [3] were 11.1%, 9.29% and 1.38%, respectively.
Consider `COc1cccc(C(=O)OC2=C3CCC(=O)C3(C)CCC2=O)c1` (stereo not given), for which the values for the inhibition in assay [1], in assay [2] and in assay [3] were 5.35%, 4.65% and 6.31%, respectively.
Turning to `O=C(NC1CCN(Cc2ccccc2)CC1)c1cc(-c2ccncc2)nc2ccc(Cl)cc12`, the inhibition in assay [1] came out at 4.96%; in assay [2] it was 3.26%; in assay [3], 0.14%.
With `Cc1cccc2nc(-c3ccc(-c4ccc(C(=O)NCCN5CCCC5)cc4)cc3)[nH]c12`, the figures for the inhibition in assay [1], in assay [2] and in assay [3] were 0.86%, -1.27% and -0.61%, respectively.
Turning to `CC(=O)Nc1ccc(OCCN(CC(C)C)c2ccc(C(F)(F)F)c(C#N)c2)c(Cl)c1`, the inhibition in assay [1] came to 6.51%; in assay [2], 10.4%; in assay [3] it was 8.7%.
Regarding `Cn1nccc1C(=O)NCCNCc1cccc(-c2ccc(-c3nc4ccccc4[nH]3)s2)c1`, the inhibition in assay [1] is -0.55%; in assay [2], -0.8%; in assay [3], -1.72%.
Consider `O=S(=O)(Nc1ccc(-c2ccc(CN3CCCC3)cc2)cc1)c1cccc2cccnc12`, for which the inhibition in assay [1] was 78%; in assay [2], 85.2%; in assay [3], 71.7%.
In the same order, the values of `O=C(Nc1ccc(C(=O)Oc2ccc3ccccc3c2)cc1)N[C@@H](Cc1ccc(O)cc1)C(=O)NC1CCN(Cc2ccc(O)cc2)C1` (stereo not given in full) are 0.75%, -0.55% and -2.23%.
In the case of `Cc1cccc2nc(-c3ccc(-c4ccc(NC(=O)Nc5ccc(Cl)c(Cl)c5)cc4)s3)[nH]c12`, the inhibition in assay [1] is 1.5%; in assay [2] it was 1.27%; in assay [3] it was -6.86%.
On to `C=CCOC(=O)N1CCC(CNCc2cccc(-c3ccc(-c4nc5cc(C(F)(F)F)ccc5[nH]4)cc3)c2)C1` (stereo not given), for which the inhibition in assay [1] is 2.19%; in assay [2], 2.5%; in assay [3] it was 1.63%.
In the same order, the values of `O=C(/C=C/c1ccc(Cl)c(Cl)c1)NCCCCCN1CCCC(CNS(=O)(=O)c2ccc(F)cc2)C1` (stereo not given) are -1.15%, -0.91% and 1.39%.
